From PubChem BioAssay
Pf growth 48h – inhibits P. falciparum growth in the first generation, 48 h; Potency, µM (top dose mostly 28.7 µM), for the others: at the top dose activity change, negative = inhibition, most hits filed as inhibitors; AID 504832; actives 5.9% (n = 310,000); P. falciparum luciferase growth in erythrocytes, 48 h; also: % is scaled to controls: 0 for no effect and ±100 for the full control effect
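Luciferase-expressing parasites in RBCs, 2% Hct / 0.1% parasitemia final; RPMI 1640 + 0.5% Albumax; 37 C, 5% CO2, one generation; luminescence read-out, lower signal = inhibition.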
SARS PLP yeast – inhibitors of SARS-CoV papain-like protease in yeast; AID 485353; Potency, µM (titrated, usually from 32.9 µM), without a hit: top-dose activity, positive = growth rescue, actives largely listed as activators; actives 0.19% (n = 330,000); S. cerevisiae expressing SARS-CoV PLpro, growth rescue; calls by dose curve; also: 0% is about no effect; nearly all actives have a fitted effect of over 55% in size
NS1 function inh – influenza NS1 inhibition; Potency, µM (titrated, usually from 46.1 µM), for inactives: at the highest dose activity, positive = more growth; actives 0.4% (n = 270,000); calls by dose curve; also: actives are rising curves; nearly all actives have a fitted effect of over 50% in size
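Compounds were scored for reversing the slow growth caused by influenza A NS1 in S. cerevisiae, measured by optical density at 600 nm. Assay medium contained 2% galactose at pH 6.0; NS1-free yeast of the same strain were the positive control.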
HCV inhibitor – HCV inhibition. Huh7.5.1 HCVcc-Cre infection, luciferase reporter, 44 h. Potency, µM (titrated, usually from 41.8 µM), for the others: at the highest dose activity change, negative = inhibition, usual class: inhibitors. actives 3.4% (n = 340,000). AID 651820; also: % is scaled to controls: 0 for no effect and ±100 for the full control effect
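Infectious HCVcc-Cre (~0.5 moi) was added to cells just after compound, with cells seeded 4 h earlier at 1,000 per well. Luciferase activity after 44 h culture reported infection; substrate was incubated 15 min at room temperature before reading.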
AMA1-RON2 inh – disrupts binding of P. falciparum AMA1 to RON2 | actives 0.2% (n = 360,000) | Potency, µM (top dose mostly 58.2 µM), for inactives: at the highest dose activity change, negative = inhibition, most hits filed as inhibitors | AID 720542 | AlphaScreen AMA1-biotinylated RON2 peptide binding;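 also: 0% = vehicle wells and -100% = peptide control; nearly all actives have a fitted effect of over 45% in size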
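AMA1 (3D7) with his tag at 25 nM final met compounds first, then biotinylated RON2 peptide at 25 nM; detection used donor plus acceptor beads, 10 µg/mL apiece, read by AlphaScreen after 30 min at room temperature.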
Pf growth 96h – inhibits malaria parasite growth, 96 h; Potency, µM (titrated, usually from 28.7 µM), for inactives: top-dose activity change, negative = inhibition, hits mostly inhibitors; P. falciparum luciferase reporter growth, 96 h; actives 6.9% (n = 320,000); also: % is scaled to controls: 0 for no effect and ±100 for the full control effect
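P. falciparum expressing integrated firefly luciferase, in erythrocytes at 2% hematocrit, 0.05% parasitemia, incubated with compounds 96 h at 37 C, 5% CO2. Growth inhibition read as loss of luminescence; two-generation exposure targets delayed-death apicoplast inhibitors.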
* marks the source's active call; other numbers are inactive results; ? = inconclusive; · = not tested or not shown; [ ] = dose if it differs, or a comment. Compounds with a hit are over-represented: about 12% of the library has one in this group of screens. Unless noted, calls follow the shape of the dose curve; as a rule, active = well fitted curve in the direction sought with a large enough effect; inconclusive = small, poorly fitted or top-dose-only effect, or another doubt; inactive = no such curve, though single readings can be large; an effect the other way counts as inactive or inconclusive. Potency is read from the fitted curve at half-maximal effect.

SMILES | Pf growth 48h | SARS PLP yeast | NS1 function inh | HCV inhibitor | AMA1-RON2 inh | Pf growth 96h
C#CCOCCOCCOCCNc1nc(N2CCN(C(=O)Cn3cc(CCCCN)nn3)CC2)nc(N2CCN(C(=O)[C@H](CCCCN)n3cc(CCCC)nn3)CC2)n1 | ? | -4% | · | 1% | -9% | ?
FC(F)(F)c1nc(N2CCCC2)ncc1-c1nnnn1-c1ccc(Cl)cc1 | · | -19% | 3% | 10µM* | 10% | -2%
c1ccc(CCCNc2ncccn2)cc1 | 69% | -17% | 3% | 9% | -3% | 3.3µM*
C[C@H](NC(=O)c1ccccc1)C(=O)Nc1nc(-c2ccccn2)cs1 | ? | -1% | · | ? | 66% | -10%
CN(C)S(=O)(=O)Oc1cccc(C(=O)Nc2ccccc2Cl)c1 | 66% | 0% | -60% | -9% | 4% | 16%
CCc1c(C(=O)Nc2ccc(OC)c(Cl)c2)[nH]c(C)c1C(C)=O | 12µM* | 1% | -18% | ? | -10% | -6%
O=C(c1ccc(C(F)(F)F)cc1)N1CCC(=O)N(C(COCc2ccccc2)Cc2ccccc2)CC1 (centres undefined) | ? | -11% | -25% | 1%[8.37 µM] | -4% | 8.3µM*
NCCCC[C@@H](C(=O)NCCCCCCCCCCC(=O)N1CCNCC1)n1cc(CCO)nn1 | ? | 0% | · | -2% | 8% | ?
OCCC1CN(Cc2ccc3cc(Cl)ccc3n2)CCN1Cc1ccsc1 (centres undefined) | ? | 0% | 5% | ? | -6% | 5.2µM*
CCOc1ccc(Oc2c(/C=N/NC(=O)COc3ccccc3OC)c(C)nn2-c2ccccc2)cc1 | ? | 1% | 21% | 13µM* | -12% | 5.2µM*
COc1cc2c3c(n(C)c(=O)c2cc1OC)-c1cc2c(cc1C3=O)OCO2 | · | · | · | ? | -3% | ·
CC(=O)Nc1ccc(N2C(C(C)=O)=NN(c3ccccc3)C2c2cccs2)cc1 (centres undefined) | ? | 1% | 12% | 2% | -8% | ?
c1ccc(-c2ccc(-c3ccccn3)s2)nc1 | 384% | -4% | -65% | ? | 14% | 495%
CCc1cccc2c1NC(=O)[C@]21[C@@H]2C(=O)N(Cc3ccccc3)C(=O)[C@@H]2[C@@H]2CCCN21 | 9.3µM* | -1% | -15% | -6% | -11% | -2%[5.75 µM]
CC1=NN(c2ccccc2)C(=O)/C1=C/c1ccc[nH]1 | 13% | 5% | 9% | ? | 13µM* | -11%
O=C(Nc1nc(-c2ccncc2)cs1)c1ccc(S(=O)(=O)N2CCOCC2)cc1 | ? | 1% | -7% | -22% | -1% | ?
COc1ccccc1C(=O)NCC(=O)N1CCN(S(=O)(=O)c2ccccc2C(F)(F)F)CC1 | ? | 6% | · | 1% | -8% | 8.3µM*
CC(C)c1ccc(CN(C)CC(O)c2ccccc2)cc1 (centres undefined) | 2.6µM* | -1% | -1% | 3% | 7% | 9.3µM*
CN1CCN(S(=O)(=O)c2cccs2)CC1 | 6% | -1% | 6% | 0% | 3% | -12%
Cc1cc(C)nc(NC(=NCCc2c[nH]c3ccccc23)NC(=O)Nc2ccc(Cl)c(Cl)c2)n1 | ? | -10% | 24% | ? | -8% | 2.1µM*
C=C1[C@@H](OC(C)=O)CC[C@]2(C)[C@@H]1C[C@@H]1C[C@H](OC(C)=O)C(C)=C([C@@H](OC(C)=O)[C@@H]2OC(C)=O)C1(C)C | 6.6µM* | -1% | -16% | ? | -6% | 7.4µM*
O=C(C[n+]1ccc(-c2cc(C(=O)Nc3cccc(C(F)(F)F)c3)c3ccccc3n2)cc1)c1cccc([N+](=O)[O-])c1 | ? | -2% | · | 13µM* | ? | 3.3µM*
CCN=c1scc(C)n1/N=C/c1ccc(O)c(O)c1O | ? | -5% | -14% | -5% | ? | 7.4µM*
CC(=O)c1ccc(NC(=O)c2cnsn2)cc1 | 114% | -1% | -5% | 14% | -13% | ?
CCC(=O)Nc1ccc(C(=O)NNC(=O)c2ccccc2)cc1 | 40% | 0% | -2% | 6% | 0% | 29%
SMILES | Pf growth 48h | SARS PLP yeast | NS1 function inh | HCV inhibitor | AMA1-RON2 inh | Pf growth 96h
CCOC(=O)C1C(=O)NC(C(=O)OCC)(C(=O)OCC)C1C(C)CC (centres undefined) | · | · | · | 11% | -4% | ·
COc1cc(/C=C2\SC(=Nc3ccccc3OC)NC2=O)ccc1O | -16% | 1% | -3% | -25% | 19% | 22%
CCOC(=O)C1CCCN(C(=O)c2cnn3c(C(F)(F)F)cc(-c4ccccc4)nc23)C1 (centres undefined) | 9.3µM* | 16% | -33% | -24% | -20% | ·
CCOC(=O)C1CCCN(CCC(=O)Nc2cc(C)ccc2C)C1 (centres undefined) | -4% | -1% | 3% | 8% | 15% | 6.6µM*
COc1ccc(Cl)cc1C(=O)Nc1cccnc1Cl | 37% | 6% | -14% | -5% | 3% | ?
C=CCOC(=O)C1=C(C)NC(C)=C(C(=O)OCC=C)C1c1cn(-c2ccccc2)nc1-c1ccco1 | ? | -20% | 11% | 11% | 0% | 3.7µM*
O=C1CC(c2c[nH]c3ccccc23)C(=O)N1c1ccccc1 (centres undefined) | 11% | 6% | 6% | 8% | 5% | 7.4µM*
Cc1nn(Cc2ccccc2)c(Cl)c1C(=O)NC1CCCc2ccccc21 (centres undefined) | -19% | ? | 4% | 35µM* | -3% | ?
COC(=O)c1nc2nc(C)cc(C(F)(F)F)n2n1 | 1% | 1% | 8% | 22% | 1% | 12µM*
Cc1ccc(S(=O)(=O)N2Cc3ccccc3CC2C(=O)NC(C)(C)C)cc1 (centres undefined) | 2% | -2% | 13% | -12% | -1% | 12µM*
COC(=O)[C@@]1(Cc2ccc(OC)cc2)[C@H]2c3cc(C(=O)N(C)C)n(CCSCCO)c3C[C@H]2CN1C(=O)c1ccccc1 | 2.3µM* | -13% | -26% | 10% | 9% | 5.2µM*
CN1c2ccccc2C(C)(C)C12CC(c1ccc(S(=O)(=O)N3CCCCC3)cc1)=NO2 (centres undefined) | -11% | -4% | 15% | 8% | -18% | -20%
O=C(Nc1nc2n(n1)C(c1ccc(F)cc1)CC(c1ccccc1)N2)c1ccco1 (centres undefined) | -20% | 0% | 1% | 8% | 77% | ?
Cn1nc(C(=O)NCCOc2ccccc2)c2ccccc2c1=O | 0% | -4% | · | 4% | -19% | 8%
CCOC(=O)c1c(C)[nH]c(C(=O)N/N=C/c2cc([N+](=O)[O-])ccc2O)c1C | ? | -2% | 12% | 11µM* | 4% | ?
COc1nccc(NCc2ccccc2)c1C#N | · | · | · | 5% | 0% | ·
O=C(Cn1nc(Cl)nc1Cl)c1ccc([N+](=O)[O-])cc1 | 13µM* | 0% | 3% | 5% | -8% | 2.9µM*
N#CC1=C(N)Oc2cc(O)ccc2C1c1ccc(Br)s1 (centres undefined) | 1% | 1% | 19% | 10% | 2% | 11%
COc1ccccc1NC(=O)/C(=C/c1cccc([N+](=O)[O-])c1)c1ccccc1 | ? | 24% | 0% | ? | -8% | 31%
O=C(N/N=C/c1ccc2c(c1)OCO2)c1cc(-c2ccccc2Cl)nc2ccccc12 | ? | 10% | ? | 34% | 2% | 10µM*
CCOc1ccccc1N1CC(C(=O)N(CC)CC(=O)Nc2ccc3c(c2)OCCO3)CC1=O (centres undefined) | ? | 1% | · | 14% | 58% | -2%
CN1CCC(N(C)S(=O)(=O)c2ccc(NC(=O)COc3ccc(F)cc3)cc2)CC1 | ? | -1% | · | -9% | -29% | ?
COc1ccc(S(=O)(=O)N/N=C\c2ccc3c(c2)OCO3)c(OC)c1 | ? | -3% | -9% | 3.5µM* | -9% | ?
